# From PubChem BioAssay AID504707 (The Scripps Research Institute Molecular Screening Center, 2011)
# The whole screen tested about 340,000 compounds, of which about 280 (0.082%) were called active. The sample holds actives, similar compounds and a random draw of the others, so the mix is not that of the screen.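 Rule for the calls: active = percent activation above the mean of all tested compounds plus 3 SD (cut at about 19% in these data); inactive = the rest.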
# Molecular target: cAMP-dependent protein kinase type I-alpha regulatory subunit (Bos taurus) + cAMP-dependent protein kinase catalytic subunit beta (Mus musculus) (UniProt P00514+P68181)
# Assay: activators of PKA-R1A holoenzyme, primary screen, biochemical, fluorescence polarization, Cy5-IP20, bovine R1A, mouse PKAc (AID 504707);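 note: higher means more PKAc released from R1A so a rise in polarization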
# Conditions: PKA-R1A dissociation, at 11.4 µM, active compounds read high, scaled: DMSO 0%, 113 µM cGMP 100%
row,Compound,activation
1,O=C(Nc1ccc2c(c1)[C@@H]1C[C@@H](CC(=O)N3CCCCC3)O[C@@H](CO)[C@@H]1O2)NC1CCCCC1,19.6% (active)
2,C[C@H]1CN(c2ccc(Br)cc2)C(=O)[C@@H]1CC(=O)Nc1ccc(Br)cc1,-2.37% (inactive)
3,CCC(Oc1ccccc1C)C(=O)Nc1ccc(S(=O)(=O)Nc2cc(C)on2)cc1 (configuration not stated),20.4% (active)
4,O=C(CN1C(=O)NC2(CCc3ccccc32)C1=O)NC1CCCCC1 (configuration not stated),-0.6% (inactive)
5,COc1ccc(N)cc1NC(=O)CN1CCOCC1,8.37% (inactive)
6,O=C(O)C1=C(C(=O)O)C2CCC1C2,7.53% (inactive)
7,COc1ccc(S(=O)(=O)N2CCC(C(=O)NCCC(=O)Nc3ccccc3OC)CC2)cc1,-8.6% (inactive)
8,CN1CCN(S(=O)(=O)c2cccc(C(=O)Nc3sccc3C#N)c2)CC1,-12.1% (inactive)
9,COc1ccc(-c2ccc(CN3C(C(C)C)C(=O)N(Cc4cn(CC5CCCCC5)nn4)CCS3(=O)=O)cc2)cn1 (configuration not stated),6.26% (inactive)
10,Cc1ccc(S(=O)(=O)/N=C2\C=C(NS(=O)(=O)c3ccc(C)cc3)C(=O)c3ccccc32)cc1,-6.85% (inactive)
11,CNC(=O)C[C@H]1C(=O)N(c2ccc(OC)cc2)C[C@@H]1Cc1ccccc1,-2.17% (inactive)
12,COc1ccc(NC(=O)N(C)C[C@@H]2OCc3cn(nn3)CCCC(=O)N([C@H](C)CO)C[C@H]2C)c(OC)c1,1.93% (inactive)
13,C[C@H]1CN([C@@H](C)CO)C(=O)c2cc(-c3ccccc3F)cnc2O[C@H]1CN(C)C(=O)C1CCOCC1,-7.74% (inactive)
14,COc1ccc(CN2C(=O)C(CC(=O)NC3CCCCC3)CC(C(=O)N3CCOCC3)=C2C)cc1 (configuration not stated),1.08% (inactive)
15,Cc1ccc2nc3c(cc(C(=O)NCCc4ccccc4)c(=N)n3CC3CCCO3)c(=O)n2c1 (configuration not stated),20.5% (active)
16,Cc1cccc(C(=O)C(O)(c2ccccc2)C2CCCCC2=O)c1 (configuration not stated),-0.27% (inactive)
17,Cc1ccc2nsnc2c1NC(=O)c1ccccc1[N+](=O)[O-],-6.39% (inactive)
18,COc1cc(Br)c(-c2sc(Nc3ccccc3)n[n+]2-c2ccccc2)cc1OC,-4.44% (inactive)
19,CC(=NNC(N)=O)C1CC2CCC1CC2 (configuration not stated),-3.74% (inactive)
20,c1ccc2c(c1)nnn2-c1ccncc1,-12.8% (inactive)
21,C[C@H](CO)N1C[C@H](C)[C@@H](CN(C)S(=O)(=O)c2ccc(Oc3ccccc3)cc2)OCc2cn(nn2)CCCC1=O,1.58% (inactive)
22,CSc1ncnc2c1ncn2CCCNCc1ccco1,-1.79% (inactive)
23,CCCC(=O)Nc1ncnc2c1ncn2[C@@H]1O[C@@H]2OP(=O)(O)OC[C@H]2[C@H]1OC(=O)CCC,49.2% (active)
24,Cc1ccc(C(=O)O)cc1-c1ccc(/C=C2\SC(=O)N(CC(=O)Nc3ccc4c(c3)OCO4)C2=O)o1,0.69% (inactive)
25,Cc1ccc(-c2ccc(CN3C(C(C)C)C(=O)N(Cc4cn(CCC5OCCCO5)nn4)CCS3(=O)=O)cc2)cc1 (configuration not stated),-3.03% (inactive)
26,CN(Cc1c(F)cccc1Cl)C(=O)COC(=O)Cn1cnc2ccccc2c1=O,0.6% (inactive)

row,Compound,activation
1,Cc1cccn2c(=O)c3cc(C(=O)NCCN4CCOCC4)c(=N)n(Cc4cccnc4)c3nc12,5.89% (inactive)
2,Cc1ccc(Cc2c(-c3ccccc3)nc3ccc(Cl)cn23)cc1,-1.62% (inactive)
3,COc1cccc(NC(=O)CN(C)C(=O)c2cc(Cl)nc3ccccc23)c1,9.02% (inactive)
4,COc1cccc(NC(=O)Nc2ccc(F)cc2)c1,9.12% (inactive)
5,COc1ccc(C=C2CCC3C(CCCC34OCCO4)C2=O)cc1 (configuration not stated),-11.2% (inactive)
6,Cc1ccc(C=O)c([B-](F)(F)F)c1,-6.39% (inactive)
7,CC(=O)Nc1ccc(SCC(=O)NC(=O)c2ccc(Cl)cc2)cc1,2.13% (inactive)
8,CCOc1cc(C(=O)Nc2c(C)ccc3nsnc23)cc(OCC)c1OCC,19.5% (active)
9,COc1ccccc1N1CC(C(=O)Nc2nnc(SCC(=O)NCC3CCCO3)s2)CC1=O (configuration not stated),0.23% (inactive)
10,COCCCN1C(=O)C(CC(=O)NCc2cccs2)CC(C(=O)N2CCOCC2)=C1C (configuration not stated),-6.5% (inactive)
11,C[C@H](CO)N1C[C@H](C)[C@@H](CN(C)Cc2ccc3c(c2)OCO3)OCc2cnnn2CCCC1=O,-8.89% (inactive)
12,N#Cc1ccccc1CN1C(=O)S/C(=C/c2cccn2-c2cccc(C(=O)O)c2)C1=O,26.4% (active)
13,NC(CSC(c1ccccc1)(c1ccccc1)c1ccc(-c2ccccc2)cc1)C(=O)O (configuration not stated),-6.56% (inactive)
14,O=C(CCCN1C(=O)C(c2ccccc2)Oc2cccnc21)Nc1ccccc1Br (configuration not stated),-1.04% (inactive)
15,O=C(OCc1ccccc1)N1CCC2CC1c1ccc(-c3ccc4c(c3)OCO4)cc12 (configuration not stated),-1.02% (inactive)
16,C[C@H]1CN([C@@H](C)CO)C(=O)CCCn2cc(nn2)CO[C@@H]1CN(C)S(=O)(=O)c1ccccc1C#N,-3.32% (inactive)
17,Cn1c(CCN2CCN(c3ccccn3)CC2)nc2cc(NS(=O)(=O)c3ccc(F)cc3)ccc21,-5.08% (inactive)
18,Cc1ccc(C(=O)OCC(=O)N2CC(C)CC(C)C2)cc1S(=O)(=O)N1CCCCC1 (configuration not stated),2.86% (inactive)
19,COC(=O)[C@H]1Cc2cnoc2C[C@]1(C)C(=O)O,4.79% (inactive)
20,C[C@H]1CN([C@@H](C)CO)C(=O)CCCn2cc(nn2)CO[C@@H]1CN(C)S(=O)(=O)c1ccc(-n2cccn2)cc1,4.21% (inactive)
21,O=Cc1cn(CCOc2ccc(F)cc2)c2ccccc12,1.87% (inactive)
22,O=C(C[C@H]1C[C@@H]2c3cc(NC(=O)C4CCC4)ccc3O[C@@H]2[C@H](CO)O1)NC1CCCCC1,-5.02% (inactive)
23,CC(=O)Nc1ccc(C=CC(=O)c2ccc([N+](=O)[O-])cc2)cc1,4.15% (inactive)
24,COCCn1c(SCC(=O)Nc2ccc(F)cc2F)nc2c(c1=O)SCC2,-3.58% (inactive)
25,C#CCN(C[C@@H]1[C@@H](OC(=O)NC2CC2)[C@@H](OC(=O)NC2CC2)Cn2c(=O)ccc(=O)n21)S(=O)(=O)c1ccc(C)cc1,-6.57% (inactive)
26,CCCCCCNC(=O)O[C@]12C[C@@H](C(=O)OC)[C@@H](C(=O)OC)C[C@@]1(O)CN(S(=O)(=O)c1ccc(C)cc1)C2,-13.7% (inactive)
